Source: PubChem BioAssay (EPA / NIEHS)
Results filed as inconclusive are left out. The source made the active and inactive calls. The calls were made as follows: active = hit-call score of the fitted dose curve at least 0.9, where 1 is the maximum; inconclusive = response in the unintended direction; inactive = score below 0.9.

Assays:
[1] = TOX21_p53_BLA_p2_viability: Viability Assessment in the Tox21 HCT-116 p53 Agonism Beta-lactamase Assay, Phase 2 (AID 2283591);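 also: compound exposure lasted 16 h at 37 °C; actives lower the ATP signal meaning cytotoxicity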
Method in brief: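 HCT116 p53-bla cells, 4000/well, dosed after 5 h plating (217-fold dilution of DMSO stocks) and incubated 16 h at 37C. Viability taken as cellular ATP by CellTiter-Glo luminescence after 30 min RT; signal loss marks cytotoxicity.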

[2] = biological target: Cellular tumor antigen p53 (Homo sapiens) (UniProt P04637); test: TOX21_p53_BLA_p2_ratio: Tox21 HCT-116 p53 Agonism Beta-lactamase Assay, Ratio, Phase 2 (AID 2283592)
Method in brief: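 Read-out is the blue/green (460/530 nm, 405 nm excitation) ratio after 2 h CCF4-AM loading, fitted as gain versus DMSO. Compounds, pinned at 217-fold dilution from DMSO stocks, stayed 16 h on HCT-116 beta-lactamase reporter cells seeded 5 h earlier.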

[3] = biological target: Cellular tumor antigen p53 (Homo sapiens) (UniProt P04637); test: TOX21_p53_BLA_p3_ratio: Tox21 HCT-116 p53 Agonism Beta-lactamase Assay, Ratio, Phase 3 (AID 2283596)
Method in brief: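 Cells were seeded at 4000/well, rested 5 h at 37C, then dosed with DMSO compound solutions (217-fold dilution) for 16 h. CCF4-AM substrate was loaded for 2 h at room temperature, and the 460/530 nm emission ratio was fitted for gain of signal versus DMSO.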

[4] = biological target: Cellular tumor antigen p53 (Homo sapiens) (UniProt P04637); test: TOX21_p53_BLA_p4_ratio: Tox21 HCT-116 p53 Agonism Beta-lactamase Assay, Ratio, Phase 4 (AID 2283601)
Method in brief: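 HCT-116 p53 beta-lactamase reporter cells (4000/well) preincubated 5 h, then compound (217-fold dilution of DMSO stock) for 16 h at 37C. CCF4-AM substrate added 2 h at room temperature; 460/530 nm emission ratio fitted upward versus DMSO.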

[5] = TOX21_p53_BLA_p5_viability: Viability Assessment in the Tox21 HCT-116 p53 Agonism Beta-lactamase Assay, Phase 5 (AID 2283600)
Method in brief: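 Viability came from CellTiter-Glo ATP luminescence, read after 30 min at room temperature. Before this, HCT-116 p53-bla cells (4000/well) had 16 hours of compound exposure at 37C, with DMSO stocks diluted 217-fold on transfer.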

[6] = biological target: Cellular tumor antigen p53 (Homo sapiens) (UniProt P04637); test: TOX21_p53_BLA_p5_ratio: Tox21 HCT-116 p53 Agonism Beta-lactamase Assay, Ratio, Phase 5 (AID 2283599)
Method in brief: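 HCT-116 p53-bla cells (4000/well) plated 5 h, dosed with compound (217-fold DMSO dilution) for 16 h at 37 C; CCF4-AM substrate 2 h at room temperature. Activity is the 460/530 nm emission ratio (405 nm excitation), fitted in gain-of-signal direction versus DMSO.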

[7] = TOX21_p53_BLA_p4_viability: Viability Assessment in the Tox21 HCT-116 p53 Agonism Beta-lactamase Assay, Phase 4 (AID 2283597);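 also: hits lower the luminescence signal meaning cytotoxicity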
Method in brief: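 Cytotoxicity as reduced cellular ATP (CellTiter-Glo luminescence, 30 min room temperature), measured in the same wells following the CCF4 FRET p53 reading. Human HCT-116 cells received compounds in DMSO (217-fold dilution) for 16 h.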

Measured: outcome

Sequence of Cellular tumor antigen p53 (Homo sapiens) (P04637 whole entry, looked up): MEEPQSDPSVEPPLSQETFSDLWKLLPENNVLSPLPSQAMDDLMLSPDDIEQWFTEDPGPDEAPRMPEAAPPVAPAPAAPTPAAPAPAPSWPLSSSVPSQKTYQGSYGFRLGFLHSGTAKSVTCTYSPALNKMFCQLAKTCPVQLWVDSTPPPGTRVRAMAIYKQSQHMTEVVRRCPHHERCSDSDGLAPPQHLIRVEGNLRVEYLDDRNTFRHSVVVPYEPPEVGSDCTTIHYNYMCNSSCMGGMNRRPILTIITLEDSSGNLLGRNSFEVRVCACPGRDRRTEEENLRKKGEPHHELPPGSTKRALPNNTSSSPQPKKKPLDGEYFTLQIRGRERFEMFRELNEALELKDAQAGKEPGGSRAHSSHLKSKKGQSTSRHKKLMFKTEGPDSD

NC(CS)C(=O)O (stereo not given)
inactive: [1] | [2] | [3] | [4]

COc1cccc(OC)c1C(=O)N[C@@H]1C(=O)N2[C@@H]1SC(C)(C)[C@@H]2C(=O)O
not listed: [6] | [7]
inactive: all other assays above

Nc1ncnc(Nc2ccccc2)n1
inactive: [1] | [2] | [3] | [4]

O=S(=O)(O)CCN1CCN(CCO)CC1
not listed: [6] | [7]
inactive: all other assays above

O=C1c2ccccc2C(=O)C1c1ccc(Cl)cc1
inactive: [1] | [2] | [3] | [5]

Cc1cn([C@H]2C[C@H](F)[C@@H](CO)O2)c(=O)[nH]c1=O
not listed: [6] | [7]
inactive: all other assays above

NCCO/C=C/[C@H](N)C(=O)O
not listed: [5] | [7]
inactive: all other assays above

Oc1ccc(O)c2c(O)cccc12
not listed: [6] | [7]
inactive: all other assays above

CC(=O)Nc1ccc(C(=O)O)cc1
not listed: [6] | [7]
inactive: all other assays above

CCN(Cc1ccncc1)C(=O)C(CO)c1ccccc1 (stereo not given)
inactive: [1] | [2] | [3] | [5]

COc1ccc(C)cc1
not listed: [6] | [7]
inactive: all other assays above

CN1CCC(CN2c3ccccc3Sc3ccccc32)C1 (stereo not given)
inactive: [1] | [2] | [7] | [6]

CN(CC1(C)CCCO1)S(=O)(=O)c1ccc(Cl)c(S(N)(=O)=O)c1 (stereo not given)
not listed: [6] | [7]
inactive: all other assays above

CC/C=C\C/C=C\C/C=C\C/C=C\C/C=C\C/C=C\CCC(=O)O
not listed: [5] | [7]
inactive: all other assays above

CO/N=C(\C(=O)N[C@@H]1C(=O)N2C(C(=O)[O-])=C(C[n+]3cccc4c3CCC4)CS[C@H]12)c1csc(N)n1
not listed: [6] | [7]
inactive: all other assays above
